# Measured values from the supplement of paper PMC6331611.
# ± gives the standard deviation of the averaged measurements. Over roughly 1,600 compounds, “normalized intracellular growth (luminescence, IQM-normalized) in RAW264.7 macrophages” has its median near 1; the lowest 2% begin near 0.43. This is one part of a sample in which the lowest values are shown more often than they occur.
# Tested on: Salmonella enterica serovar Typhimurium SL1344
# Experiment: normalized intracellular growth (luminescence, IQM-normalized) in RAW264.7 macrophages (fraction of plate interquartile mean); higher = more bacterial growth (less inhibition)
# Conditions: 10 µM
Structure (SMILES),normalized intracellular growth (time point: T3 (3 h)),normalized intracellular growth (time point: Tfinal (~6 h))
CC(=O)[O][Hg][c]1ccccc1,0.575 ± 0.093,0.336 ± 0.15
CCCCOC(=O)c1ccccc1C(=O)OCCCC,1.029 ± 0.01,1.11 ± 0.15
N=C1NC(=O)N2CC12 (stereo not given),1.051 ± 0.0073,0.853 ± 0.12
C#CC(C)(O)CC (stereo not given),0.971 ± 0.038,0.758 ± 0.24
CC(O)CN1CCN(CC(=O)[O-])CCN(CC(=O)[O-])CCN(CC(=O)[O-])CC1.[Gd+3] (stereo not given),0.946 ± 0.083,1.23 ± 0.098
OC[C@@H](O)[C@H]1O[C@@H]2O[C@H](C(Cl)(Cl)Cl)O[C@@H]2[C@H]1O,1.01 ± 0.039,1.07 ± 0.077
CN1C[C@H](C(=O)N[C@]2(C)O[C@@]3(O)[C@@H]4CCCN4C(=O)[C@H](Cc4ccccc4)N3C2=O)C=C2c3cccc4[nH]cc(c34)C[C@H]21,1.03 ± 0.02,0.769 ± 0.38
O=C([O-])Cc1ccccc1.[Na+],1.15 ± 0.043,0.699 ± 0.11
CCn1cc(C(=O)O)c(=O)c2cc3c(cc21)OCO3,0.923 ± 0.032,0.192 ± 0.011
CC[C@@H](C(=O)[C@@H](C)[C@@H](O)[C@H](C)[C@@H]1O[C@@H]([C@@H](CC)C(=O)O)CC[C@@H]1C)[C@H]1O[C@]2(C=C[C@@H](O)[C@]3(CC[C@@](C)([C@H]4CC[C@](O)(CC)[C@H](C)O4)O3)O2)[C@H](C)C[C@@H]1C,1.06 ± 0.083,0.73 ± 0.13
CC[C@@H](c1cccc(O)c1)[C@@H](C)CN(C)C,1.09 ± 0.081,0.708 ± 0.38
CC[C@H]1[C@@H]2C[C@H]3[C@@H]4N(C)c5ccccc5[C@]45C[C@@H]([C@@H]2[C@H]5O)N3[C@@H]1O,1.07 ± 0.066,0.799 ± 0.035
CC([C@H](O)c1ccccc1)N(C)C (stereo not given in full),0.977 ± 0.096,1.08 ± 0.12
Oc1ccc(Cl)cc1Cc1cc(Cl)ccc1O,1.03 ± 0.02,0.859 ± 0.13
C=C/C=C\CC1=C(C)[C@@H](OC(=O)[C@@H]2[C@@H](/C=C(\C)C(=O)OC)C2(C)C)CC1=O.C=C/C=C\CC1=C(C)[C@@H](OC(=O)[C@@H]2[C@@H](C=C(C)C)C2(C)C)CC1=O,1.01 ± 0.014,0.938 ± 0.13
CCN1C[C@]2(COC)[C@H](O)C[C@H](OC)[C@@]34[C@@H]5C[C@@]6(O)[C@H](OC(=O)c7ccccc7)[C@@H]5[C@@](OC(C)=O)([C@@H]([C@H](OC)[C@H]23)[C@@H]14)[C@@H](O)[C@@H]6OC,0.971 ± 0.025,0.837 ± 0.045
O=[N+]([O-])OCC(CO[N+](=O)[O-])O[N+](=O)[O-],1.01 ± 0.044,0.68 ± 0.22
Oc1ccc(Cl)cc1,1.02 ± 0.017,1.13 ± 0.023
Oc1cc(Cl)ccc1Oc1ccc(Cl)cc1Cl,0.343 ± 0.083,0.256 ± 0.12
C[CH2][Hg][S]c1ccccc1C(=O)[O-].[Na+],0.4 ± 0.083,0.819 ± 0.26
